Data taken from PubChem BioAssay (NCATS).
The source holds several records for some structures; these can differ, active in one and inactive in another. The source made the active and inactive calls. The call rests on the fitted dose curve. Starred links: 1 amine or outer side, 2 acyl side, 3 side chain; linkers in the order of their positions; H or OH if unused. Positions of bridges follow the written chain, without caps; N, C: chain ends. Non-standard residues stand in square brackets, D forms with d. Residues, ends and D or L forms follow the SMILES beside them. Chains are numbered I, II in the order given. Actinocin(9to1) = Cc1c2oc3c(C)ccc(C(=O)[*:1])c3nc-2c(C(=O)[*:2])c(N)c1=O; NMeV = CN[CH](C(=O)O)C(C)C; Sar = CNCC(=O)O

experiment: qHTS drug screen for cell cycle checkpoint inhibitors in PARPi-resistant BRCA-mutant ovarian cancer cell lines. (AID 1963452); conditions: PEO1/OlaR viability, CellTiter-Glo luminescence, 96 h
Procedure, shortened: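 PEO1, PEO4 and PEO1/OlaR ovarian cancer cells, 600 per well, exposed 96 h at 37C to a dilution series. Viability read by CellTiter-Glo luminescence, normalized to DMSO and empty wells; activity summarized as Z-AUC.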
Potency means the concentration at half of the fitted maximal effect.

Row | Compound | Potency
1 | CC(C)C[C@H](NC(=O)[C@@H](NC(=O)c1cccc(-c2ccccc2)n1)[C@@H](C)O)B(O)O | 0.0601 µM (active)
2 | Cn1cc(CNCC2CCN(c3ncc(C(=O)NO)cn3)CC2)c2ccccc21 | 0.195 µM (active)
3 | N#CNC(=NCCCCCCOc1ccc(Cl)cc1)Nc1ccncc1 | 0.0347 µM (active)
4 | Cn1cc(-c2cnn3c(N)c(Br)c([C@H]4CCCNC4)nc23)cn1 | 3.47 µM (active)
5 | COc1cccc2c1C(=O)c1c(O)c3c(c(O)c1C2=O)C[C@@](O)(C(=O)CO)C[C@@H]3O[C@H]1C[C@H](N)[C@H](OC2CCCCO2)[C@H](C)O1 (stereo not given in full) | 0.245 µM (active)

same assay, conditions: PEO1/OlaR viability, CellTiter-Glo luminescence, 96 h; active compounds read low

Row | Compound | Z-AUC
6 | O=C1NCCc2[nH]c(-c3ccncc3)cc21 | -1.33 (inactive)
7 | Cn1cc(C2=C(c3c4n(c5ccccc35)CCC(CN)C4)C(=O)NC2=O)c2ccccc21 (stereo not given) | 0.936 (inactive)
8 | CC(C)c1cnn2c(NCc3ccccc3)cc(NCCCCCCN)nc12 | 1.27 (inactive)
9 | Cc1ccc2nc(NCCN)c3ncc(C)n3c2c1 | 0.876 (inactive)
10 | O=C(O)CCCCC(CCSCc1ccccc1)SCc1ccccc1 (stereo not given) | 1.05 (inactive)
11 | CC(C)Oc1ccc(C(=O)N[C@H](CNC(=O)CN(C)C)Cc2ccc(-c3cn4cccc([C@H](C)O)c4n3)cc2)cc1Cl | -1.44 (inactive)
12 | Nc1nc(=O)n([C@H]2C[C@H](O)[C@@H](CO)O2)cc1F | -1.47 (inactive)
13 | CN1CCc2c(c3ccccc3n2Cc2ccc(C(=O)NO)cc2)C1 | -0.848 (inactive)
14 | C=C[C@@H]1CN2CCC1C[C@H]2[C@H](O)c1ccnc2ccc(OC)cc12 (stereo not given in full) | -0.116 (inactive)
15 | O=[N+]([O-])c1cn2c(n1)OC[C@@H](OCc1ccc(OC(F)(F)F)cc1)C2 | 0.733 (inactive)
16 | COC(=O)C1C2CC3c4[nH]c5cc(OC)ccc5c4CCN3CC2CC(OC(=O)c2cc(OC)c(OC)c(OC)c2)C1OC (stereo not given) | 1.42 (inactive)
17 | Cc1cnc(Nc2ccc(CN3CCOCC3)cc2)nc1Nc1cccc(S(=O)(=O)NC(C)(C)C)c1 | -2.02 (inactive)
18 | Nc1ccn(C2CO[C@H](CO)O2)c(=O)n1 (stereo not given in full) | 0.13 (inactive)
19 | COc1ccc(Nc2nccc(NCCO)n2)cc1 | 1.22 (inactive)
20 | Oc1cc2c(cc1O)C1c3ccc(O)c(O)c3OCC1(O)C2 (stereo not given) | 1.52 (inactive)
21 | COc1cc2ncnc(Nc3cccc(Br)c3)c2cc1OC | 0.281 (inactive)
22 | Oc1ccc([C@@H]2Oc3ccc(O)cc3[C@@H]3CCC[C@@H]32)cc1 | 0.648 (inactive)
23 | CC(C)n1cnc2c(NCCc3ccc(O)cc3)nc(-c3csc4ccccc34)nc21 | 0.419 (inactive)

Row | Compound | Z-AUC
24 | Cc1cc(O)c2c(c1)C(=O)c1cccc(O)c1C2=O | -0.855 (inactive)
25 | Cn1cnc(=N)c2[nH]cnc21 | 1.05 (inactive)
26 | CC(C)c1cc(C(C)C)c(CC(=O)NS(=O)(=O)Oc2c(C(C)C)cccc2C(C)C)c(C(C)C)c1 | 0.134 (inactive)
27 | FC(F)c1nc2ccccc2n1-c1nc(N2CCOCC2)nc(N2CCOCC2)n1 | -1.24 (inactive)
28 | O=C(Nc1cccc(Nc2ncc(Br)c(NCCc3cnc[nH]3)n2)c1)N1CCCC1 | -0.432 (inactive)
29 | Cc1c2oc3c(C)ccc(C(=O)NC4C(=O)NC(C(C)C)C(=O)N5CCCC5C(=O)N(C)CC(=O)N(C)C(C(C)C)C(=O)OC4C)c3nc-2c(C(=O)NC2C(=O)NC(C(C)C)C(=O)N3CCCC3C(=O)N(C)CC(=O)N(C)C(C(C)C)C(=O)OC2C)c(N)c1=O (stereo not given) (I: TVP[Sar][NMeV] / II: TVP[Sar][NMeV]; ester I:1-I:C, II:1-II:C; linker I:N-II:N via Actinocin(9to1); configuration not given here) | -0.322 (inactive)
30 | Cn1cc(-c2ccc3ncc(Cc4ccc5ncccc5c4)n3n2)cn1 | 0.547 (inactive)
31 | COc1cc(C(C)C)c(Oc2cnc(NC(CO)CO)nc2N)cc1I | 0.743 (inactive)
32 | CCCNS(=O)(=O)Nc1ncnc(OCCOc2ncc(Br)cn2)c1-c1ccc(Br)cc1 | 0.736 (inactive)
33 | O=C1c2cccc(O)c2C(=O)c2c(O)cc(CO)cc21 | 0.225 (inactive)
34 | Cn1cc(-c2cnn3c(N)c(Br)c([C@H]4CCCNC4)nc23)cn1 | -0.529 (inactive)
35 | Cc1noc(-c2ccc(CSCCC(=O)O)cc2)c1NC(=O)OC(C)c1ccccc1Cl (stereo not given) | -0.506 (inactive)
36 | CCOC(=O)[C@@H](N)Cc1ccc(-c2cc(O[C@H](c3ccc(Cl)cc3-n3ccc(C)n3)C(F)(F)F)nc(N)n2)cc1 | -0.389 (inactive)
37 | COc1cccc2c1C(=O)c1c(O)c3c(c(O)c1C2=O)C[C@@](O)(C(=O)CO)C[C@@H]3O[C@H]1C[C@H](N)[C@H](OC2CCCCO2)[C@H](C)O1 (stereo not given in full) | 0.402 (inactive)
38 | NC1=N[C@H]2[C@H](CS[C@H]2CCCCC(=O)O)N1 | -0.195 (inactive)
39 | CC1=C(C(=O)Nc2cc3cn[nH]c3cc2F)C(c2ccc(Cl)cc2F)N=C(c2ccnc(Cl)c2)N1 (stereo not given) | 0.0424 (inactive)
40 | C[C@@H]1C(=O)O[C@H]2CC34[C@H]5C[C@@H](C(C)(C)C)C36[C@H](OC(=O)[C@@H]6O)O[C@@]4(C(=O)O5)[C@]21O (stereo not given in full) | 0.793 (inactive)
